According to PubChem BioAssay:
“And” between values parts separate entries of the source, which are not always exact repeats. Equal values may be shown once. Inconclusive results are not listed. The source made the active and inactive calls.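 Rule for the calls, unless noted: active = z-score of at least 1.8 in each of two replicates, scored against plate mean and spread of sample wells; inactive = the rest.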

Tests used:
[1] = liver-stage malaria parasite growth inhibition, primary screen, cell-based, HepG2, luciferase luminescence, HepG2 viability (AID 624349; in the data active = parasite load remaining mostly below about 12%, no sharp cut-off; inactive = mostly above about 10%;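 note: 100% = mean of DMSO negative control wells on the same plate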); conditions: P. berghei liver stage in HepG2, luciferase luminescence, concentration not given here; parasite load remaining: stronger effect = lower value; viability: measured here: HepG2 viability without parasites
[2] = stimulators of nuclear beta-catenin in C2C12, primary screen, imaging, WNT3A-conditioned medium, mouse C2C12, NPC library (AID 1117326; in the data active = nuclear beta-catenin stimulation mostly above about 4.2%, no sharp cut-off; inactive = mostly below about 10%); conditions: stronger effect = higher value
[3] = stimulators of insulin release from INS-1E, primary screen, cell-based, 5 mM glucose, NPC library (AID 1117329;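 active = compound raises insulin release from rat beta cells at 5 mM glucose, no numeric limit stated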); conditions: rat INS-1E insulin secretion, at 10 µM, stronger effect = higher value
[4] = growth inhibition of GSK3B-pretreated HCT116 cells – cell-based, CellTiter-Glo, 0.2 to 20 µM (AID 1117336;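 active = compounds lowering colon cancer cell viability after pretreatment blocking the GSK3B kinase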); conditions: HCT116 viability after GSK3B inhibitor, at 20 µM, stronger effect = higher value
[5] = inhibition of endothelial tube formation, primary screen, imaging, VEGF stimulated, CD31 staining, tube area, NPC library (AID 1117340;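 active = compound that reduces growth-factor-driven endothelial tube area in a mixed cell culture, no cutoff stated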); conditions: VEGF-stimulated ADSC/ECFC co-culture, at 10 µM, stronger effect = higher value
[6] = glucagon-like peptide 1 release enhancers, primary assay, NCI-H716 cell line, NPC library (AID 1117341;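 active = compound raises GLP1 secretion from the human gut endocrine cells, with no numeric limit stated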); conditions: NCI-H716 cells, at 10 µM, stronger effect = higher value
[7] = HCT116 colon cancer cell growth inhibition, primary screen, CellTiter-Glo luminescence, NPC library (AID 1117342;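 active = compounds that lower survival of HCT116 colon cancer cells in the luminescence readout, no numeric limit stated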); conditions: at 20 µM (top of the series)
[8] = CellTiter-Glo luminescent readout of SW480 viability loss, NPC library primary (AID 1117343;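 active = compounds that lower viability of the colon cancer cells in the luminescence readout, with no numeric limit stated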); conditions: CellTiter-Glo luminescence; at 20 µM (top of the series) unless noted
[9] = decreased DLD-1 cellular survival, CellTiter-Glo luminescent readout, NPC compound collection, primary HTS (AID 1117346;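 active = compounds that lower survival of DLD-1 colon cancer cells in the luminescence readout, no cutoff given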); conditions: DLD-1 viability, CellTiter-Glo luminescence; at 20 µM (top of the series)
[10] = differential killing of epithelial or mesenchymal cells, primary screen, imaging, PC-3E GFP, TEM4-18 mCherry, co-culture (AID 1345086;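 active = compounds killing one labelled cell type while sparing the other, by normalised counts and ratio limits, not self-fluorescent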;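 note: cells exposed to compound for 72 h before imaging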;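 for red/green cell ratio (normalised): normalised mesenchymal count divided by normalised epithelial count so high means epithelial killing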); conditions: imaging cell counts, at 1 µM
[11] = sensitizers of A549 cells to miR-34 induction, primary screen, imaging, A549 dox-inducible miR-34, nuclei and caspase counts (AID 1347080;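 active = compounds whose cell count with miR-34 switched on is under 0.7 times the count with it off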); conditions: A549 miR-34 inducible, Hoechst nuclei count, 48 h
[12] = target: NAD(+) hydrolase SARM1 (Homo sapiens) (UniProt Q6SZW1); assay: SARM1 TIR NADase inhibitors, cell lysate, NAD-Glo luminescence (AID 1508614;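 active = compound whose remaining NAD level is above about 45 nM, limit read from the data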;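 note: higher remaining NAD means stronger inhibition of SARM1 NADase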); conditions: SAM-TIR HEK293T lysate NADase, at 1 µM, stronger effect = higher value
[13] = test system: Aerobactin synthetase IucA (Klebsiella pneumoniae); assay: IucA aerobactin synthetase inhibitors, biochemical, Tocris library, absorbance (AID 1345561; call rule not given here;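 note: 100% = enzyme without compound and 0% = no enzyme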); conditions: purified IucA enzyme assay, absorbance (OD) read-out; stronger effect = lower value;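 tested at 8 µM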
[14] = growth inhibition of DIPG glioma cells, dose response, cell-based, SU-DIPG-XVII, MIPE5.0, CellTiter-Glo, qHTS (AID 1347060; cut-off not given, nearly all actives have AC50 up to about 26 µM); conditions: SU-DIPG-XVII viability, CellTiter-Glo ATP luminescence
[15] = growth inhibition of DIPG glioma cells, dose response, cell-based, SU-DIPG-XIII, MIPE4.0, CellTiter-Glo, qHTS (AID 1347061; cut-off not given, nearly all actives have AC50 up to about 37 µM;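 note: cells exposed to compound for 48 hours before readout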); conditions: SU-DIPG-XIII viability, CellTiter-Glo ATP luminescence
[16] = SU-DIPG-VI glioma cell viability, MIPE4.0 library, CellTiter-Glo luminescence, qHTS (AID 1347066; cut-off not given, nearly all actives have AC50 up to about 30 µM;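 note: cells exposed to compound for 48 hours before readout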); conditions: CellTiter-Glo ATP luminescence
[17] = SU-DIPG-XXV glioma cell viability, MIPE5.0 library, qHTS (AID 1347068; cut-off not given, nearly all actives have IC50 up to about 30 µM)
[18] = survival rescue of mitochondrial mutant cells in low glucose, primary screen, MELAS cybrids, Rieske KO mouse fibroblasts, CellTiter-Glo (AID 1508586;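 active = mean z-score across replicates of 1.96 or higher in either the MELAS or the Rieske mutant cell line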;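 note: z relative to plate mean and SD of compound and empty wells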)
[19] = viability rescue of complex I mutant cybrids, primary screen, cell-based, galactose medium, ATP luminescence (AID 1645843); conditions: complex I mutant cybrid cells, 72 h, stronger effect = higher value;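 note: positive z means more ATP and so rescue of galactose-driven cybrid death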
[20] = stronger effect = lower value, cell number ratio, induced over uninduced
[21] = measured here: relative caspase fold change +Dox/-Dox
[22] = measured here: total cells with miR-34 induction, stronger effect = lower value
[23] = measured here: total cells without miR-34 induction
[24] = MELAS cybrid survival, CellTiter-Glo 48 h, stronger effect = higher value
[25] = Rieske KO mouse fibroblast survival, CellTiter-Glo 72 h

NAD(+) hydrolase SARM1 (Homo sapiens), sequence (Q6SZW1 whole entry, looked up): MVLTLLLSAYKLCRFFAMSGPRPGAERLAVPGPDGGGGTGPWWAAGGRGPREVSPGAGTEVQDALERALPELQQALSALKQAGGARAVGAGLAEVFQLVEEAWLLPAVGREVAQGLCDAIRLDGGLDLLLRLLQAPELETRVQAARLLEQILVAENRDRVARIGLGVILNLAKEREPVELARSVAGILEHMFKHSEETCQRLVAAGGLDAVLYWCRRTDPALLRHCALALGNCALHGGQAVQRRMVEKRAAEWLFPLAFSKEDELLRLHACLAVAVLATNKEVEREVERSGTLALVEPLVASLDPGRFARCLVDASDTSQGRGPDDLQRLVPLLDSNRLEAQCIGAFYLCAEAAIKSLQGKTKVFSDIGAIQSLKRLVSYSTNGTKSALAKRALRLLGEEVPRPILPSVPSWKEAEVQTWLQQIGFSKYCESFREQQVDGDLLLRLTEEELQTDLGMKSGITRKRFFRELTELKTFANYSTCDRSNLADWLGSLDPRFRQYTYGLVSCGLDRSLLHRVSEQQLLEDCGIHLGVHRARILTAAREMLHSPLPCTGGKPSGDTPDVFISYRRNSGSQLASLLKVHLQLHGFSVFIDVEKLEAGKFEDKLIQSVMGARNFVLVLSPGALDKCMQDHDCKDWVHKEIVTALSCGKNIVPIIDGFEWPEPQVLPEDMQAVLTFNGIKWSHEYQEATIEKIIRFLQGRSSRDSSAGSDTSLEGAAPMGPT

## CCN(CC)CCOc1ccc2c(c1)C(=O)c1cc(OCCN(CC)CC)ccc1-2
[1]
  parasite load remaining: 151% (inactive) and 24.6% (inactive)
  viability: 84.5% and 89%
[2]; at 10 µM
  nuclear beta-catenin stimulation: 8.6% (inactive)
[2]; stimulation, at 2 µM
  nuclear beta-catenin stimulation: 0.3%
[3]
  insulin secretion stimulation: 3.7% (inactive)
[4]
  viability decrease: -16.4% (inactive)
[5]
  tube area decrease: 13% (inactive)
[6]
  GLP1 secretion stimulation: 3.6% (inactive)
[7]
  inhibition of viability: 52.8% (active)
[8]
  viability decrease (inhibition): 95.3% (active)
[9]
  viability decrease (inhibition): 38.8% (inactive)
[10]; actives lie on both sides, counts scaled to control wells, 1 = unselective
  red/green cell ratio (normalised): 1.18 (inactive)
[10]; measured here: epithelial PC-3E GFP cell survival
  normalised cell number: 0.79
[10]; measured here: mesenchymal TEM4-18 mCherry cell survival
  normalised cell number: 0.93
[11]; [20]
  fold change: 0.841 (inactive)
[11]; [21]
  fold change: 3.57
[11]; [22]
  cell count: 9990
[11]; [23]
  cell count: 11900
[12]
  remaining NAD: 10 nM (inactive)

## C1COC(NC(C2CC2)C2CC2)=N1
[1]
  parasite load remaining: 46.7% (inactive)
  viability: 103%
[2]; at 10 µM
  nuclear beta-catenin stimulation: 0.2% (inactive)
[2]; stimulation, at 2 µM
  nuclear beta-catenin stimulation: -0.7%
[3]
  insulin secretion stimulation: 1.6% (inactive)
[4]
  viability decrease: -1.8% (inactive)
[5]
  tube area decrease: -7.6% (inactive)
[6]
  GLP1 secretion stimulation: 1.5% (inactive)
[7]
  inhibition of viability: 5.7% (inactive)
[8]
  viability decrease (inhibition): -4% (inactive)
[9]
  viability decrease (inhibition): 7.9% (inactive)
[13]
  remaining activity: 98.2% (inactive)
[14]
  outcome: inactive
[15]
  outcome: inactive
[16]
  outcome: inactive
[17]
  outcome: inactive
[11]; [20]
  fold change: 0.947 (inactive) and 0.935 (inactive) and 0.925 (inactive)
[11]; [21]
  fold change: 1.18 and 0.627 and 1.06
[11]; [22]
  cell count: 9720 and 9420 and 10200
[11]; [23]
  cell count: 10300 and 10100 and 11000
[18]; [24]
  z-score: 0.462 (inactive)
[18]; [25]
  z-score: 0.9
[19]
  z-score: 0.365 (inactive) and -0.285 (inactive) and 0.8 (inactive)

## COC(=O)[C@@H]1CC2=CC(=O)CC[C@]2(C)[C@@]23O[C@@H]2C[C@@]2(C)[C@@H](CC[C@@]24CCC(=O)O4)[C@H]13
[2]; at 10 µM
  nuclear beta-catenin stimulation: -0.1% (inactive)
[2]; stimulation, at 2 µM
  nuclear beta-catenin stimulation: 1.3%
[3]
  insulin secretion stimulation: -0.55% (inactive)
[4]
  viability decrease: -0.7% (inactive)
[5]
  tube area decrease: 23.1% (inactive)
[6]
  GLP1 secretion stimulation: -1.5% (inactive)
[7]
  inhibition of viability: -5.5% (inactive)
[8]
  viability decrease (inhibition): 24.4% (inactive)
[9]
  viability decrease (inhibition): -7.2% (inactive)
[13]
  remaining activity: 96.4% (inactive)
[14]
  outcome: inactive
[15]
  outcome: inactive
[16]
  outcome: inactive
[17]
  outcome: inactive
[11]; [20]
  fold change: 0.96 (inactive)
[11]; [21]
  fold change: 1.45
[11]; [22]
  cell count: 9220
[11]; [23]
  cell count: 9600
[19]
  z-score: -0.005 (inactive)

## CN(C)C/C=C(/c1ccc(Br)cc1)c1cccnc1
[1]
  parasite load remaining: 94.7% (inactive) and 60.5% (inactive)
  viability: 85.2% and 195%
[2]; at 10 µM
  nuclear beta-catenin stimulation: 1.1% (inactive)
[2]; stimulation, at 2 µM
  nuclear beta-catenin stimulation: -0.9%
[3]
  insulin secretion stimulation: 45% (active)
[4]
  viability decrease: -1.3% (inactive)
[5]
  tube area decrease: 9.7% (inactive)
[6]
  GLP1 secretion stimulation: 8% (inactive)
[7]
  inhibition of viability: 41.9% (inactive)
[8]
  viability decrease (inhibition): 52.1% (active)
[9]
  viability decrease (inhibition): 5.9% (inactive)
[13]
  remaining activity: 124% (inactive)
[11]; [20]
  fold change: 1.02 (inactive) and 0.948 (inactive) and 0.885 (inactive)
[11]; [21]
  fold change: 0.961 and 0.963 and 4.02
[11]; [22]
  cell count: 8760 and 8650 and 11500
[11]; [23]
  cell count: 8570 and 9130 and 13000
[19]
  z-score: -0.1 (inactive) and -0.42 (inactive)

## Cl/C(=C\n1cncn1)c1ccc(Cl)cc1Cl
[2]; at 10 µM
  nuclear beta-catenin stimulation: 3.9% (inactive)
[2]; stimulation, at 2 µM
  nuclear beta-catenin stimulation: 4%
[3]
  insulin secretion stimulation: 2.4% (inactive)
[4]
  viability decrease: 3% (inactive)
[5]
  tube area decrease: -2.8% (inactive)
[6]
  GLP1 secretion stimulation: -1.4% (inactive)
[7]
  inhibition of viability: 30.3% (inactive)
[8]
  viability decrease (inhibition): 13.4% (inactive)
[9]
  viability decrease (inhibition): 24.2% (inactive)
[13]
  remaining activity: 121% (inactive)
[11]; [20]
  fold change: 0.89 (inactive)
[11]; [21]
  fold change: 0.653
[11]; [22]
  cell count: 8590
[11]; [23]
  cell count: 9640
[19]
  z-score: -0.15 (inactive)

## CN1CC(=O)N/C1=N/C(=O)Nc1cccc(Cl)c1
[2]; at 10 µM
  nuclear beta-catenin stimulation: 0.5% (inactive)
[2]; stimulation, at 2 µM
  nuclear beta-catenin stimulation: -0.6%
[3]
  insulin secretion stimulation: -2.5% (inactive)
[4]
  viability decrease: -6.65% (inactive)
[5]
  tube area decrease: -5.1% (inactive)
[6]
  GLP1 secretion stimulation: 4.2% (inactive)
[7]
  inhibition of viability: -16.7% (inactive)
[8]
  viability decrease (inhibition): 45.2% (inactive)
[9]
  viability decrease (inhibition): 3.8% (inactive)
[13]
  remaining activity: 109% (inactive)
[11]; [20]
  fold change: 0.899 (inactive)
[11]; [21]
  fold change: 1.49
[11]; [22]
  cell count: 8750
[11]; [23]
  cell count: 9740
[19]
  z-score: 0.46 (inactive)

## CCn1ccnc1CC1COc2ccccc2O1 (configuration not stated)
[2]; at 10 µM
  nuclear beta-catenin stimulation: 1.8% (inactive)
[2]; stimulation, at 2 µM
  nuclear beta-catenin stimulation: 0.3%
[3]
  insulin secretion stimulation: -3.2% (inactive)
[4]
  viability decrease: -16.7% (inactive)
[5]
  tube area decrease: -3.6% (inactive)
[6]
  GLP1 secretion stimulation: 0% (inactive)
[7]
  inhibition of viability: 1.63% (inactive)
[8]
  viability decrease (inhibition): 7.7% (inactive)
[9]
  viability decrease (inhibition): -5.9% (inactive)
[13]
  remaining activity: 82.4% (inactive)
[11]; [20]
  fold change: 1.08 (inactive) and 0.969 (inactive)
[11]; [21]
  fold change: 1.15 and 0.987
[11]; [22]
  cell count: 10600 and 8940
[11]; [23]
  cell count: 9870 and 9220
[19]
  z-score: 0.675 (inactive) and 1.33 (inactive)

## Cn1ccc2cc3c(cc21)CCN3C(=O)Nc1cccnc1
[2]; at 10 µM
  nuclear beta-catenin stimulation: 0.8% (inactive)
[2]; stimulation, at 2 µM
  nuclear beta-catenin stimulation: -1.3%
[3]
  insulin secretion stimulation: -1.4% (inactive)
[4]
  viability decrease: -4.4% (inactive)
[5]
  tube area decrease: -4.4% (active)
[6]
  GLP1 secretion stimulation: 0.1% (inactive)
[7]
  inhibition of viability: 24.2% (inactive)
[8]
  viability decrease (inhibition): 12.7% (inactive)
[9]
  viability decrease (inhibition): -22.3% (inactive)
[13]
  remaining activity: 117% (inactive)
[15]
  AC50: 14.8 µM (active)
[16]
  outcome: inactive
[17]
  outcome: inactive
[11]; [20]
  fold change: 1.01 (inactive) and 0.974 (inactive)
[11]; [21]
  fold change: 1.08 and 0.723
[11]; [22]
  cell count: 11100 and 8340
[11]; [23]
  cell count: 11000 and 8560
[19]
  z-score: 1.23 (inactive) and 0.545 (inactive)

## CC#C[C@]1(O)CC[C@H]2[C@@H]3CCC4=CC(=O)CCC4=C3[C@@H](c3ccc(N(C)C)cc3)C[C@@]21C
[2]; at 10 µM
  nuclear beta-catenin stimulation: 9.1% (inactive)
[2]; stimulation, at 2 µM
  nuclear beta-catenin stimulation: 4%
[3]
  insulin secretion stimulation: 1% (inactive)
[4]
  viability decrease: 94.5% (active)
[5]
  tube area decrease: 16.1% (inactive)
[6]
  GLP1 secretion stimulation: -3.8% (inactive)
[7]
  inhibition of viability: 84.3% (active)
[8]
  viability decrease (inhibition): 102% (active)
[9]
  viability decrease (inhibition): 98.6% (active)
[13]
  remaining activity: 115% (inactive)
[16]
  AC50: 2.96 µM (active)
[17]
  outcome: inactive
[18]; [24]
  z-score: 1.08 (inactive) and 0.356 (inactive)
[18]; [25]
  z-score: 0.475 and 1.05
[12]
  remaining NAD: 10 nM (inactive)
[19]
  z-score: 0.48 (inactive) and -0.34 (inactive) and 0.325 (inactive)
